Values joined by “and” are separate entries in the source; they are usually repeats but may differ in a detail not shown here. Equal values may be shown once. Compounds without any hit were thinned out: in the full panel of roughly 83,000, 20% have a hit.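 Values shown are percent growth following 48 h exposure of cells in 96-well plates to a single concentration of compound; below 10 was considered active.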 Some structures have more than one record in an assay (separate samples or runs), and their calls can disagree. Active and inactive are the calls of the source.
System: HL-60(TB) leukemia
Assay: NCI-60 one-dose screen, 48 h (100 = growth as untreated, 0 = no growth, -100 = all killed)
Conditions: 10 µM unless noted

Row | SMILES | growth
1 | COc1ccc(-c2csc(NC(=O)c3ccc(Cc4n[nH]c(=O)c5cccnc45)cc3)n2)cc1 | 104% (inactive)
2 | O=c1c2cc(F)ccc2oc2c(NCCNCCO)nc3ccccc3c12 | 70.5% (inactive)
3 | COC(=O)CC1=C(c2ccc([N+](=O)[O-])cc2)CCC1=O | 100% (inactive)
4 | O=c1ccn(-c2ncnc3nc[nH]c23)cc1 | 92.7% (inactive)
5 | Cn1cc(-c2csc(-c3c[nH]c4ccccc34)n2)c2cccnc21 | 11.5% (inactive)
6 | CC[N+](CC)=c1cc2oc3cc(N(C)C)ccc3nc-2cc1C | -8.38% (active)
7 | CCc1c(C)c2cc3nc(NCc4ccccc4)oc3c(C)c2oc1=O | 80.6% (inactive)
8 | C=CCn1cc(-c2nc3ccccc3s2)c2cc(-c3ccc4c5c(cccc35)C(=O)N(N)C4=O)ccc21 | 103% (inactive)
9 | CCOC(=O)c1nnn(C(Cc2ccccc2Cl)C(=O)OCC)c1C (centres undefined) | 96.5% (inactive)
10 | O=C(Nc1cccc(F)c1)c1cc(=O)[nH]c2cc(Br)ccc12 | 3.41% (active)
11 | COC(=O)/C(=C\c1c(-c2ccccc2)[nH]c2ccccc12)S(C)(=O)=O | 1.54% (active)
12 | Cc1ccc(S(=O)(=O)C2=C3C(=C(c4ccccc4)c4ccccc43)CN(S(=O)(=O)c3ccc(C)cc3)C2)cc1 | 65.7% (inactive)
13 | COc1cc(/C=C/c2cc(/C=C/c3ccc(O)c(OC)c3)n(-c3c(Cl)cccc3Cl)c(=O)n2)ccc1O | 13.5% (inactive)
14 | O=C1/C(=C2/C=Nc3ccccc32)N(O)c2ccccc21 | 8.87% (active)
15 | Cc1cc(C)c2c(c1)N(C)c1ncnc(-n3cnc4cc(C)ccc43)c1CC2C (centres undefined) | 11.1% (inactive)
16 | O=C(c1ccc(Cl)cc1)C(NCCO)c1ccc(Cl)cc1 (centres undefined) | 86.9% (inactive) and 116% (inactive)
17 | Nc1ncnc2c1N=C(c1ccc3c(c1)OCO3)CC(c1cccc(Nc3ccnc4cc(Cl)ccc34)c1)N2 (centres undefined) | 37.9% (inactive)
18 | CCNC(=S)NN | 100% (inactive)
19 | Oc1ccc2ccccc2c1N=Nc1nccs1 | -44.3% (active)
20 | O=C(Nc1cccc2ccccc12)NC1CC1 | 108% (inactive)

Row | SMILES | growth
21 | O=S(=O)(Nc1ccccc1)C1CCCCC1 | 97.2% (inactive) and 106% (inactive)
22 | Cc1ccc(/C=C2\SC(=S)N(CC(=O)NCCCN3CCOCC3)C2=O)cc1 | 99.4% (inactive)
23 | COc1cc2c3c(c4c5ccccc5[nH]c4c2c(OC)c1OC)C(=O)N(CCN1CCOCC1)C3=O | 69% (inactive)
24 | CS(=O)(=O)Nc1ccc(Nc2c3ccccc3nc3cc([N+](=O)[O-])ccc23)cc1 | -8.01% (active)
25 | O=c1cc(-c2cccnc2)oc2c1ccc1ccccc12 | 83.4% (inactive)
26 | CC1CCCc2sc3nc(NNC(=O)c4cnccn4)n(-c4ccccc4)c(=O)c3c21 (centres undefined) | -33.4% (active) and -12.4% (active)
27 | N#C/C(=C\c1ccc([N+](=O)[O-])s1)c1nc2cc(Cl)ccc2s1 | 44.8% (inactive)
28 | CNC(C)[C@H]1CCC2C3CCC4C[C@@H](N(C)C(=O)c5ccccc5)CC[C@]4(C)C3CC[C@@]21C (some centres undefined) | 14.9% (inactive)
29 | Cc1cc(NCc2cc(Nc3ccnc4cc(Cl)ccc34)ccc2F)nc(N2CCSCC2)n1 | -61.4% (active)
30 | Cc1cc(=O)n(Nc2ccccc2)c(O)c1C#N | 90.3% (inactive)
31 | CCC(=O)Oc1ccc(OCc2ccccc2)cc1 | 35.9% (inactive) and 84.2% (inactive)
32 | COc1cc2c(c(OC)c1OC)-c1ccc(OC)c(=O)cc1[C@@H](NC(C)=O)CC2 | -36% (active) and -38.2% (active)
33 | CCOC(=O)C(N)Cc1cc(I)c(O)c(I)c1 (centres undefined) | 99.9% (inactive) and 132% (inactive)
34 | OC(c1cc(-c2ccc(C(F)(F)F)cc2)nc(C(F)(F)F)c1)C1CCCCN1 (centres undefined) | -47.6% (active) and -72.8% (active) and 36.6% (inactive)
35 | CCCCOc1nc2ccccc2cc1/C=C/c1cc(/C=C/c2cc3ccccc3nc2OCCCC)n(-c2ccccc2)n1 | 97.5% (inactive)
36 | O=S(=O)(c1ccccc1)n1cc2c(c1)-c1nc(Nc3ncccn3)sc1CC2 | 66.2% (inactive)
37 | Cc1c(C(=O)NCCCc2ccccc2)sc2ncc(-c3ccc(Br)cc3)n12 | 90.1% (inactive)
38 | CN(C)c1ccc(/C=C/C=N/NC(=O)c2cc(O)c(O)c(O)c2)cc1 | 84.2% (inactive)
39 | COc1cc(/C=N/Nc2nc3c([nH]2)c(=O)n(C)c(=O)n3C)ccc1O | 90.7% (inactive) and 103% (inactive)

From PubChem BioAssay (NCI)
